Structures are written as SMILES.

The target in one test is Carbonic anhydrase 2 (Homo sapiens) (UniProt P00918). The test can be described thus: CAII small-molecule binders, profiling panel, biochemical, small-molecule microarray, Alexa647-labelled CAII (AID 1122). Conditions: CAII-A647 binding fluorescence, higher = more signal.
For the molecule `CO[C@H]1COC(=O)CC=C[C@@H](C)COC(=O)[C@@H](C)NC(=O)CC=C[C@@H]1C`, the composite z-score is -0.681. Consider `C=C[C@H](OC)[C@@H](OC(=O)Nc1ccc(SC)cc1)c1ccc(O)c(F)c1`, for which the composite z-score is 0.699. For `[N-]=[N+]=NCc1ccccc1C[C@@]1(C(=O)N2CCOCC2)N=C(c2ccc(OCCCO)cc2)O[C@@H]1c1ccccc1N=[N+]=[N-]`, the composite z-score turned out to be 0.771. `[N-]=[N+]=NCc1ccccc1C[C@@]1(C(=O)O)N=C(c2ccc(OCCCO)cc2)O[C@@H]1c1ccccc1N=[N+]=[N-]` returned a composite z-score of 0.726. The same measure, in the same setting: the same measure for `CSCC[C@@H]1NC(=O)CC=C[C@@H](C)COC(=O)[C@H](CCSC)NC(=O)CC=C[C@@H](C)COC1=O`: -0.342; for `C=C(COC)/C(=C/C[C@@H](OC(C)=O)c1cccc(OCCO)c1)c1cc(C(=O)OC)ccc1OC`: 0.402.

In turn, `CCOC(=O)C[C@H]1[C@H](OC(=O)c2cc3ccccc3oc2=O)[C@@H](NC(=O)C2CCCCC2)c2cc(OCCCO)ccc2N1C(=O)c1ccc2ccccc2n1` displayed a composite z-score of 0.0744. For `C=C(COC)C(=O)CC[C@H](OC(=O)c1ccccc1-c1ccccc1C(=O)O)c1cccc(OCCO)c1`, the composite z-score was 0.418. The same measure, in the same setting: the same measure for `C=CC[C@]1(C(=O)OC)N=C(c2ccc(OCCCO)cc2)O[C@H]1c1ccccc1CN=[N+]=[N-]`: 0.206.

System in a further test: not listed separately
The experiment in a line: COS7 lysate on small-molecule microarray, probe aHis, 635 nm (AID 1123).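 Also: z-score combines 667nm fluorescence intensity with signal-to-noise per printed compound spot.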 As to conditions: COS7 cell lysate, fluorescence, higher = more signal.
Molecule `O=[N+]([O-])c1ccc(C[n+]2ccc3ccc(O)cc3c2)o1` displayed a composite z-score of 0.466. In turn, `O=C1O[C@@H](c2ccccc2)[C@@H](c2ccccc2)N2[C@@H](c3ccccc3OCCO)[C@]3(C(=O)Nc4ccc(C#CC5=CCCCC5)cc43)[C@@H](C(=O)O)[C@H]12` had a composite z-score of 1.67. `CCC#CCN(Cc1ccccc1Br)[C@H](/C=C/c1ccccc1)[C@@H](O)Cc1ccccc1`: the composite z-score was 0.301.

`COCCOC(=O)N1C(=O)[C@@]2(c3cc(C#CC4(O)CCCCCC4)ccc31)[C@H](C(=O)N1CCCCCCC1)[C@H]1C(=O)O[C@H](c3ccccc3)[C@H](c3ccccc3)N1[C@@H]2c1ccc(O)cc1` yielded a composite z-score of 2.62. Take `C[N+](C)(C)CCCCNC(=O)[C@@H]1C[C@@H]2C(=O)N3CCC[C@H]3C(=O)N2[C@@H]1c1cccc(OCCO)c1`: the composite z-score was 0.538. Consider `C=CCN1C(=O)[C@]2(O[C@H](CCn3cc(CCO)nn3)[C@@H]([Si](C)(C)c3ccc(OC)cc3)[C@@H]2C)c2cc(NC(=O)c3ccc(OC)cc3)ccc21`, for which the composite z-score was determined as 0.514. The same measure, in the same setting: the same measure for `CO[C@H]1COC(=O)[C@@H](Cc2ccccc2)NC(=O)[C@@H](C)COC(=O)CC=C[C@@H]1C`: -0.875. `O=C1C2C=CC(C(O)c3ccccc3)N(n3cnnc3)C2C(=O)N1Cc1ccccc1` (stereo not given) returned a composite z-score of 0.775. Same read-out and setting: the same measure for `C=C(COC)/C(=C/C[C@@H](OC(=O)c1ccncc1)c1ccc(OCCO)cc1)c1cc(C(=O)OC)ccc1OC`: 1.61; for `O=C1C[C@@](C(=O)NCCN2CCOCC2)(c2ccc([N+](=O)[O-])cc2)[C@@H](c2ccc(CO)cc2)N1C1CCCCC1`: 1.79.

Consider `COc1ccc(NN2C(C(O)c3cc(OC)c(OC)c(OC)c3)C=CC3C(=O)N(C4CCCCC4)C(=O)C32)cc1` (stereo not given), for which the composite z-score was 2.42. Still for that read-out and setting: the same measure for `C=C(C)[C@@H]1CC=C(C(O)C2C=CC3C(=O)NC(=O)C3N2Nc2ccccn2)CC1` (stereo not given in full): 1.37; for `O=C1OCCC/C=C\[C@H]2OC34C=CCN(CCN5CCOCC5)C(=O)[C@H]3N(CCCCCO)C(=O)[C@@H]4C12` (stereo not given in full): -0.687. `NC(=O)NCC#Cc1ccc2c(c1)[C@]1(C(=O)N2)[C@H](C(N)=O)[C@H]2C(=O)O[C@H](c3ccccc3)[C@H](c3ccccc3)N2[C@@H]1c1ccccc1OCCO` yielded a composite z-score of 0.841. `COc1ccc([Si](C)(C)[C@H]2[C@H](CCO)O[C@@]3(C(=O)N(Cc4ccccc4)c4ccc(N5C(=O)c6cccc7cccc5c67)cc43)[C@@H]2C)cc1` displayed a composite z-score of 0.0609.

Molecule `CN(C)c1ccc(C(O)C2C=CC3C(=O)NC(=O)C3N2Nc2ccc(Cl)cc2Cl)cc1` (stereo not given) returned a composite z-score of 2.51. `COC(=O)C(CC#Cc1ccc2c(c1)[C@]1(C(=O)N2)[C@H](C(=O)N2CCCCCCC2)[C@H]2C(=O)O[C@H](c3ccccc3)[C@H](c3ccccc3)N2[C@@H]1c1ccc(O)cc1)C(=O)OC` showed a composite z-score of -0.437.

`C=CCNC(=O)[C@@H]1[C@H]2C(=O)O[C@H](c3ccccc3)[C@H](c3ccccc3)N2[C@H](c2ccc(OCCO)cc2)[C@@]12C(=O)N(C(=O)OCCOC)c1ccc(C#CC3(O)CCCCCC3)cc12` registered a composite z-score of 1.5. `CC(C)[Si]1(C(C)C)O[C@@H](c2ccccc2)c2cc(C3CC3)nc(-c3ccc(Oc4ccccc4)cc3)c21` yielded a composite z-score of -0.346. As for `[N-]=[N+]=NCc1ccccc1C[C@]1(C(=O)N2CCCCC2)N=C(c2ccc(OCCCO)cc2)O[C@H]1c1ccccc1CN=[N+]=[N-]`, the composite z-score was determined as 2.56. Same read-out and setting: the same measure for `Cc1ccc(N2C(=O)c3ccccc3[C@@H](C(=O)NCC(F)(F)F)[C@@H]2c2ccc(CO)cc2)nc1`: -0.786.

Consider `CC(C)N1CC=CC23O[C@@H]4/C=C\CCCOC(=O)C4[C@H]2C(=O)N(CCO)[C@@H]3C1=O` (stereo not given in full), for which the composite z-score came out at 0.572. Same read-out and setting: the same measure for `O=C(NCC(F)(F)F)[C@@H]1c2ccccc2C(=O)N(Cc2ccccc2Cl)[C@H]1c1ccc(CO)cc1`: 0.546; for `C=CCNC(=O)[C@H]1[C@@H]2C(=O)O[C@@H](c3ccccc3)[C@@H](c3ccccc3)N2[C@@H](c2ccccc2OCCO)[C@]12C(=O)N(C(=O)OCCOC)c1ccc(C#CCC(C(=O)OC)C(=O)OC)cc12`: 2.13; for `C[C@@H]1C=CCC(=O)OC[C@H]2O[C@@H](C=C[C@@H]2O)[C@H](C)C=CCC(=O)OC[C@H]2O[C@H]1C=C[C@@H]2O`: -0.268. On the same count and under the same terms, the same measure for `Cc1ccc(S[C@]2(C(=O)NCCN3CCOCC3)CC(=O)N(C3Cc4ccccc4C3)[C@@H]2c2ccc(CO)cc2I)cc1`: 1.42; for `CC(C)CNC(=O)[C@@]1(C)c2ccccc2C(=O)N(Cc2ccc(OC(F)(F)F)cc2)[C@H]1c1ccc(CO)cc1`: 1.17. `CO[C@H]1COC(=O)CC=C[C@@H](C)COC(=O)[C@@H](C)NC(=O)CC=C[C@@H]1C`: the composite z-score is -0.736. In turn, `C=C[C@H](OC)[C@@H](OC(=O)Nc1ccc(SC)cc1)c1ccc(O)c(F)c1` had a composite z-score of 2.82. On to `[N-]=[N+]=NCc1ccccc1C[C@@]1(C(=O)N2CCOCC2)N=C(c2ccc(OCCCO)cc2)O[C@@H]1c1ccccc1N=[N+]=[N-]`, for which the composite z-score turned out to be 2.48. The molecule `[N-]=[N+]=NCc1ccccc1C[C@@]1(C(=O)O)N=C(c2ccc(OCCCO)cc2)O[C@@H]1c1ccccc1N=[N+]=[N-]` displayed a composite z-score of 2.05. `CSCC[C@@H]1NC(=O)CC=C[C@@H](C)COC(=O)[C@H](CCSC)NC(=O)CC=C[C@@H](C)COC1=O` showed a composite z-score of -0.45. Take `C=C(COC)/C(=C/C[C@@H](OC(C)=O)c1cccc(OCCO)c1)c1cc(C(=O)OC)ccc1OC`: the composite z-score was -0.194.

Molecule `CCOC(=O)C[C@H]1[C@H](OC(=O)c2cc3ccccc3oc2=O)[C@@H](NC(=O)C2CCCCC2)c2cc(OCCCO)ccc2N1C(=O)c1ccc2ccccc2n1` yielded a composite z-score of 0.801.

For the molecule `C=C(COC)C(=O)CC[C@H](OC(=O)c1ccccc1-c1ccccc1C(=O)O)c1cccc(OCCO)c1`, the composite z-score was found to be 4.78. As to `C=CC[C@]1(C(=O)OC)N=C(c2ccc(OCCCO)cc2)O[C@H]1c1ccccc1CN=[N+]=[N-]`, the composite z-score was determined as 2.41.

For the origin of these results see PubChem BioAssay.
